Shown are actives, neighbours in structure and some others; about 4.6% of the full set was active somewhere.
VACV Venus inh: inhibitors of vaccinia virus (Venus reporter) | Vaccinia virus Venus reporter expression, fluorescence | Potency, µM (titrated, usually from 36.5 µM), usual class: inhibitors | hit rate 0.46% among 330,000; calls by dose curve; tested in A549 cells; note: nearly all actives have a fitted effect of over 30% in size
Lassa entry inh: inhibitors of Lassa virus binding or cell entry | Lassa virus pseudotype entry inhibition, cell reporter | Potency, µM (titrated, usually from 37.9 µM), usual class: inhibitors | hit rate 1.2% among 300,000 | AID 540256; calls by dose curve; tested in HEK293 cells; note: nearly all actives have a fitted effect of over 50% in size
VACV mCherry inh: inhibitors of vaccinia virus infection (mCherry reporter signal) | Vaccinia virus mCherry reporter infection, fluorescence | AID 720579 | Potency, µM (top dose mostly 36.5 µM), most hits filed as inhibitors | hit rate 0.63% among 310,000; calls by dose curve; tested in A549 cells; note: nearly all actives have a fitted effect of over 35% in size
HCV inhibitor: blocks hepatitis C virus; Potency, µM (top dose mostly 41.8 µM), actives largely listed as inhibitors; Huh7.5.1 HCVcc-Cre infection, luciferase reporter, 44 h; hit rate 3.4% among 340,000; active = well fitted inhibition curve with a large enough effect; inconclusive = small, poorly fitted or top-dose-only effect, or another doubt; inactive = no such curve, though single readings can be large or run the other way
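1,000 cells/well; 4 h culture; + compound; + HCVcc-Cre (~0.5 moi); 44 h; luciferase substrate, RT 15 min; read 15 sec.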
MARV entry inh: blocks Marburg virus binding to or entry into cells; Marburg virus pseudotyped entry inhibition, cell reporter; Potency, µM (doses to about 37.8 µM), usual class: inhibitors; hit rate 1.8% among 300,000; AID 540276; calls by dose curve; tested in HEK293 cells
A number is an active result; [ ] = another dose, or the depositor's remark.

What do the screens show for `CC(=O)Nc1ccc(NC(=O)c2cc(-c3ccc(C)c(C)c3O)n[nH]2)cc1`?
HCV inhibitor: inactive

How did COc1cc(/C=C/C(=O)c2ccc(NS(=O)(=O)c3ccc(C)cc3)cc2)ccc1OC(F)F do in these assays?
VACV Venus inh: inconclusive; Lassa entry inh: inconclusive; VACV mCherry inh: inconclusive; HCV inhibitor: 35µM; MARV entry inh: inconclusive

What do the screens show for `C=CC[n+]1ccnc2ccccc21`?
VACV Venus inh: inactive; VACV mCherry inh: inactive

Results for CCCN1CCN(CCCNC(=O)c2ccc3c(c2)sc2nc(-c4ccc(OC)cc4)cn23)CC1 ?
VACV Venus inh: inconclusive; Lassa entry inh: inactive; VACV mCherry inh: 4.47µM

Results for Cc1nc(-c2ccc(F)cc2)sc1CCNC(=O)c1cccs1 ?
VACV Venus inh: inactive; Lassa entry inh: inactive; VACV mCherry inh: inactive

What do the screens show for `O=C(Nc1ccc(S(=O)(=O)N2CCCCC2)cc1)c1ccc(CN2CCOCC2)cc1`?
VACV Venus inh: inconclusive; Lassa entry inh: inconclusive; VACV mCherry inh: inactive; HCV inhibitor: 2.82µM; MARV entry inh: 8.2µM

What do the screens show for `Cc1cc[n+](CCC2CCCCC2)cc1`?
VACV Venus inh: inconclusive; VACV mCherry inh: inactive

Results for Cc1cc(C)cc(NC(=O)Cn2c(C(F)(F)F)nc3ccccc32)c1 ?
VACV Venus inh: inactive; Lassa entry inh: inactive; VACV mCherry inh: inactive; MARV entry inh: inactive

What do the screens show for `COc1ccc(CN(C)CC(O)COc2ccc(C(=O)c3ccccc3)cc2)c(OC)c1OC` (stereo not drawn)?
VACV Venus inh: inactive; Lassa entry inh: inconclusive; VACV mCherry inh: inactive; HCV inhibitor: inconclusive; MARV entry inh: inconclusive

How did CCOC(=O)/C(C#N)=C/c1cc(C)n(-c2ccc(C)cc2)c1C do in these assays?
VACV Venus inh: inactive; Lassa entry inh: inconclusive; VACV mCherry inh: inactive[1.46 µM]; HCV inhibitor: 8.9µM; MARV entry inh: inconclusive

What do the screens show for `CS(=O)(=O)c1cccc(NC(=O)C2CC2)c1`?
VACV Venus inh: inactive; Lassa entry inh: inactive; VACV mCherry inh: inconclusive; HCV inhibitor: inactive; MARV entry inh: inactive

How did O=C(NC1CCCc2ccccc21)c1ccc(Br)cc1 (stereo not drawn) do in these assays?
VACV Venus inh: inactive; Lassa entry inh: inactive; VACV mCherry inh: inactive; HCV inhibitor: inactive; MARV entry inh: inconclusive

How did CCN1CCN(Cc2ccc(NC(=O)c3cc(NC(=O)C(=O)c4c[nH]c5ccccc45)cc(OC)c3)cc2C(F)(F)F)CC1 do in these assays?
VACV Venus inh: 10µM; VACV mCherry inh: inconclusive; HCV inhibitor: inactive[8.37 µM]

What do the screens show for `Cc1ccc(C(=O)Nc2ccc3ccccc3c2)cc1`?
VACV Venus inh: inactive; Lassa entry inh: inconclusive; VACV mCherry inh: inactive; HCV inhibitor: inactive; MARV entry inh: inconclusive

Results for Cc1cccc(N2CCN(C(=S)Nc3ccc4nc5n(c(=O)c4c3)CCCCC5)CC2)c1C ?
VACV Venus inh: inactive; VACV mCherry inh: inactive; HCV inhibitor: 6.31µM; MARV entry inh: inactive

How did CCN(CC)S(=O)(=O)c1cc(NC(=O)c2cc(-c3ccccn3)nc3ccccc23)ccc1C do in these assays?
HCV inhibitor: 14µM

What do the screens show for `Cc1ccc(NC2=C/C(=N/S(=O)(=O)c3cccs3)c3ccccc3C2=O)cc1C`?
VACV Venus inh: inactive; Lassa entry inh: inactive; VACV mCherry inh: inactive; HCV inhibitor: inactive; MARV entry inh: inactive

How did CC(C)(C)n1nnnc1C(c1cccs1)N(Cc1ccccc1)Cc1ccco1 (stereo not drawn) do in these assays?
VACV Venus inh: inconclusive; Lassa entry inh: inconclusive; VACV mCherry inh: inactive[1.46 µM]; HCV inhibitor: 11µM; MARV entry inh: inconclusive

What do the screens show for `CN(c1ccc(C(=O)NC2CCCC2)cc1)S(=O)(=O)c1ccccc1`?
VACV Venus inh: inactive; Lassa entry inh: inconclusive; VACV mCherry inh: inactive; HCV inhibitor: inactive; MARV entry inh: inactive

Results for COc1ccccc1Nc1nc(C)cc(C)n1 ?
VACV Venus inh: inactive; Lassa entry inh: inconclusive; VACV mCherry inh: inactive; HCV inhibitor: inactive; MARV entry inh: inactive

How did Cc1cccc2sc(N(CCCN(C)C)C(=O)CN3C(=O)c4ccccc4C3=O)nc12 do in these assays?
HCV inhibitor: inactive

What do the screens show for `O=C(COc1ccc(S(=O)(=O)N2CCOCC2)cc1)Nc1ccc(Br)cc1`?
HCV inhibitor: 10µM

How did CC(C)OC(=O)[C@H]1O[C@H](CCCCOCc2ccccc2)[C@@H](C)[C@H]2O[C@H]21 do in these assays?
Lassa entry inh: inconclusive; MARV entry inh: inactive

How did Cc1oc(-c2ccccc2)nc1C(=O)O do in these assays?
VACV Venus inh: inactive; Lassa entry inh: inactive; VACV mCherry inh: inactive; HCV inhibitor: inactive; MARV entry inh: inactive

Results for COc1ccc(N(CC(=O)NCc2ccccc2OC)S(=O)(=O)c2ccccc2)cc1 ?
VACV Venus inh: inactive; Lassa entry inh: inactive; VACV mCherry inh: inactive; HCV inhibitor: inactive; MARV entry inh: 10µM
